Pf apPOL block: Pf-apPOL DNA polymerase inhibition; inhibition, % at 10 µM; Recombinant Pf-apPOL, molecular beacon fluorescence, 1.5 h; 0.25% of 210,000 active
mHTT CaM bind: inhibitors of human mutant huntingtin-calmodulin interaction | P42858 | AlphaScreen His-mHTT/GST-CaM binding, luminescence | inhibition, % at 15 µM | 3.6% of 190,000 active | AID 1671202;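 further: 0% = both proteins with DMSO and 100% = one protein alone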
The depositor's hits bear a star; nt = not tested or not shown; ! = not active in a repeat. Sampled rows, rich in hits. Any-hit rate of the full collection: about 3.5%. No stated cut-off is given here; in the data, active means inhibition above about 50%; inactive means the rest.

SMILES	Pf apPOL block	mHTT CaM bind
CC1=C(C(=O)Nc2cccc(C(F)(F)F)c2)C(c2ccccc2)C2=C(CCCC2=O)N1 (stereo unspecified)	-2	36
COc1cc([N+](=O)[O-])cc2[nH]c(-c3ccccc3)cc12	-3	-2
COc1cc([N+](=O)[O-])c(Nc2ccccn2)cc1N1CCOCC1	-4	nt
COc1cc2c(cc1OC)C(COc1ccccc1OC)N(C(=O)c1ccco1)CC2 (stereo unspecified)	-4	30
CC(C)(C)N=C1Nc2ccccc2NC12CCCN(C(=O)COc1ccc(F)c(F)c1)C2 (stereo unspecified)	8	100*
Cc1ccccc1-n1nc2c(c1NC(=O)c1ccccc1F)CS(=O)C2 (stereo unspecified)	-1	2
O=C(NC(Nc1cccc([N+](=O)[O-])c1)C(Cl)(Cl)Cl)c1cccc([N+](=O)[O-])c1 (stereo unspecified)	-2	54*
CC(C)C1N=C(c2ccc3c(c2)OCO3)CC(c2cc(Br)ccc2O)N1 (stereo unspecified)	-3	31
Cc1cccc(C(C)C)c1NC(=O)c1cccs1	10	-3
COc1cccc(OC)c1OCC(O)CN1CCN(c2cc(Cl)ccc2C)CC1 (stereo unspecified)	1	64*
O=C(CSc1nccn1-c1ccc([N+](=O)[O-])cc1)Nc1ccc(OC(F)(F)F)cc1	12	24
CC1CCN(C(=O)CSc2cn(Cc3ccc(Cl)cc3)c3ccccc23)CC1	-4	91*
Cc1nnc(C2CCCN(C(=O)c3cc(-c4cccs4)[nH]n3)C2)s1 (stereo unspecified)	-10	-8
Cc1ccc(N2C(=O)NC3CC2(C)Oc2ccc(Br)cc23)cc1C (stereo unspecified)	-2	36
O=C(O)CCCC(=O)N1N=C(c2ccc(Br)cc2)CC1c1ccco1 (stereo unspecified)	-2	22
CC(=O)c1c(C(=O)O)c(C)n(C2CC2)c1C	3	nt
Cc1ccc(NC(=O)CCS(=O)(=O)c2ccc(Br)s2)c(Br)c1	-4	-2
CC(=O)c1sc(N2N=C(c3cc(C)ccc3C)CC2c2cccc([N+](=O)[O-])c2)nc1C (stereo unspecified)	-1	6
COc1ccc(-c2nnc(NC(=O)c3ccc(S(=O)(=O)N4CCOCC4)cc3)o2)c(OC)c1	6	54*
CCc1ccccc1N(CC(=O)Nc1ccc(F)cc1F)S(=O)(=O)c1ccccc1	-8	81*
O=C(NCCCn1ccnc1)c1cc(-c2ccc(Br)cc2)nc2ccccc12	-2	44
CSc1cccc(NC(=O)C=Cc2ccc(C(C)C)cc2)c1	3	nt
Cc1c(Cl)cccc1NC(=O)C1CCN(c2ncnc3c2nc2n3CCCCC2)CC1	-7	6
O=C(Cn1cnc2c(-c3ccc(F)cc3)csc2c1=O)NCc1ccc(F)cc1	-1	-13
COc1ccc(CC(=O)Nc2nnc(C3CC(=O)N(c4ccc(OC)cc4)C3)o2)cc1 (stereo unspecified)	-4	15
SMILES	Pf apPOL block	mHTT CaM bind
COc1cc(OC)c(OC)cc1C=C1Oc2c(ccc3c2CN(Cc2ccccn2)CO3)C1=O	-52	97*
CCCN(C(=O)Cc1nc(N)n[nH]1)C1(C(=O)Nc2ccccc2C)CCCCC1	0	7
O=C(O)c1ccc(Nc2cc(N3CCOCC3)c3noc4c3c2C(=O)c2ccccc2-4)cc1	-3	55*
O=C(CSc1nnnn1-c1ccc(F)cc1F)Nc1ccccc1F	-4	4
CCn1c(N2CCC(C(=O)Nc3ccc(F)cc3)CC2)cc(=O)n(C)c1=O	-6	28
C[C@@H]1CC=C[C@H]2[C@H]1C(=O)N(Cc1ccccc1)[C@H]2c1ccc(-c2ccc(F)cc2)cc1F	-2	-4
Cc1cc(NC(=O)CSc2nnc(-c3cccs3)o2)no1	-2	42
Cn1c(=O)c(C(=O)NCc2ccc(Cl)cc2)nc2cccnc21	-1	5
CCc1cc(-c2n[nH]c(C)c2Oc2ccccc2)c(O)cc1O	-10	81*
COc1ccccc1NC(=O)C(=O)NCc1ccco1	-6	-5
O=C(COc1cc(=O)n2ccccc2n1)Nc1ccccc1	-62	-8
COc1cccc(CN2CCc3nc(Nc4ccc(F)cc4)ncc3C2)c1OC	-3	100*
Cc1ccc(S(=O)(=O)NCCC2CCN(C(=O)c3ccccc3)CC2)cc1C	1	35
O=C1NN(c2ccc(Br)cc2)C(=O)/C1=C/c1ccc([N+](=O)[O-])o1	5	97*
COCCn1cc2c3c(cccc31)CN(C(=O)c1ccc(C)cc1)CC2	-7	68*
COc1cccc(/C=C2\C(=O)Nc3ccc(Br)cc32)c1OC	4	89*
C=CC(COCc1ccccc1)N(Cc1ccc(OC)cc1)S(=O)(=O)c1ccccc1Br (stereo unspecified)	-2	-8
CN(Cc1ccccc1)c1ncnc(N)c1[N+](=O)[O-]	92*!	9
COc1cc(C(=O)Nc2cccc(-c3nc4cc(Cl)ccc4o3)c2)cc(OC)c1OC	-9	1
Cc1ccc(CNC(=O)Cn2cccc2-c2nnc(C)o2)cc1	-5	-4
Cc1cc(C(=O)Nc2nnc(-c3ccno3)o2)no1	9	1
O=[N+]([O-])c1c(N2CCOCC2)c([N+](=O)[O-])c(N2CCOCC2)c([N+](=O)[O-])c1N1CCOCC1	-6	1
O=[N+]([O-])c1ccc2[nH]c3ccc(Cl)cc3c2c1	0	0
Cc1ccccc1NC(=O)C1CCc2nc(N3CCN(C(=O)C(C)C)CC3)sc2C1 (stereo unspecified)	-5	0
COc1ccccc1-n1nc(C(=O)Nc2cccc(Cl)c2)c2ccccc2c1=O	-5	0
SMILES	Pf apPOL block	mHTT CaM bind
COc1ccc(-c2nc3ccc(C)cn3c2NC(=O)C(Cl)Cl)cc1OC	33	52*
COc1cccc(Oc2coc3c(CN4CCCCC4C)c(O)ccc3c2=O)c1 (stereo unspecified)	-6	6
COc1ccc(NC(=O)N2CCc3cn(C)c4cccc(c34)C2)c(OC)c1	-2	75*
O=C(CCSc1ccccc1)N1CCN(c2ccc(-c3ccccn3)nn2)CC1	1	100*
COc1ccccc1N/C(C)=C/C(=O)c1ccccc1	-4	22
Cc1cccc(CNC(=O)c2nn(C)c3c2CN(C(=O)COc2cccc(C)c2)CC3)c1	-5	76*
CCOC1=NN(c2ccc([N+](=O)[O-])cc2)C(=O)/C1=C/c1ccccc1OC	-2	23
N#CC1=C(N)n2c(s/c(=C\c3ccsc3)c2=O)=C(C#N)C1c1ccsc1 (stereo unspecified)	-17	70*
Cc1c(C)n(CC(O)CNc2ccc(Cl)cc2)c2ccccc12 (stereo unspecified)	2	100*
CCc1ccccc1NC(=O)c1ccc2[nH]c3c(c2c1)CN(C(C)=O)CC3	-1	22
COc1ccc(C(O)=C2C(=O)C(=O)N(CC(=O)O)C2c2ccccc2)cc1 (stereo unspecified)	-3	-1
